This passage reports growth results from the supplement of paper PMC12494721.

Counter-ions that a name gives are not always drawn.

The subject of the assay is Escherichia coli IAI1. The experiment in a line: growth (OD595) fold change vs plate DMSO controls (fold change (ratio)); higher = more growth. To be noted: incubation time: 27 h, anaerobic, 37 °C. In outline:
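Growth is calculated as fold change against the median of the DMSO control wells on each plate. Readings at 595 nm from anaerobic mGAM cultures (96-well, 27 h, 37 °C) were blank-subtracted, background-corrected with 20 µM compound solutions in water, and converted to OD by a calibration factor of 5. Fold changes above 1.5 were recorded as NA, and results are means of 2 biological replicates.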
For the compound `CC#C[C@]1(O)CC[C@H]2[C@@H]3CCC4=CC(=O)CCC4=C3[C@@H](c3ccc(N(C)C)cc3)C[C@@]21C` [Mifepristone] (20 µM), the growth turned out to be 0.971. Consider `C[C@]12CC[C@@H]3c4ccc(O)cc4CC[C@H]3[C@@H]1CCC2=O` [Estrone] (20 µM), for which the growth was found to be 1.02. Turning to `O=C(O)c1cccnc1Nc1cccc(C(F)(F)F)c1` [Niflumic acid] (20 µM), the growth worked out at 1.08.

Turning to `OCCN1CCN(CCCN2c3ccccc3C=Cc3ccccc32)CC1` [Opipramol dihydrochloride] (20 µM), the growth came to 0.948. As for `COCC1=C(C(=O)OC(C)OC(=O)OC(C)C)N2C(=O)[C@@H](NC(=O)/C(=N\OC)c3csc(N)n3)[C@H]2SC1` (some centres undefined) [Cefpodoxime proxetil] (20 µM), the growth came out at 1.01. Turning to `CN(CCOc1ccc(CC2SC(=O)NC2=O)cc1)c1ccccn1` (centres undefined) [Rosiglitazone hydrochloride] (20 µM), the growth came out at 1.15. To `CC(C(=O)O)c1ccc(-c2ccccc2)c(F)c1` (centres undefined) [Flurbiprofen] (20 µM) belongs 1; to `CCCCc1oc2ccc(NS(C)(=O)=O)cc2c1C(=O)c1ccc(OCCCN(CCCC)CCCC)cc1` [Dronedarone hydrochloride] (20 µM), 1.09.

In the case of `O=C(COc1ccc(Cl)cc1)N1CCN(Cc2ccc3c(c2)OCO3)CC1` [Fipexide hydrochloride] (20 µM), the growth stood at 0.947. On to `CCCCCCCCCCCCCCCC[N+](C)(C)CCN(Cc1ccc(OC)cc1)c1ncccn1` [Thonzonium bromide] (20 µM), for which the growth is 1.04. Consider `C#C[C@]1(O)CC[C@H]2[C@@H]3CCc4cc(OC)ccc4[C@H]3CC[C@@]21C` [Mestranol] (20 µM), for which the growth came to 0.999. On to `OC(CCN1CCCCC1)(c1ccccc1)C1CCCCC1` (centres undefined) [Trihexyphenidyl-D,L hydrochloride] (20 µM), for which the growth is 1.11. The figure for `O=C(Cn1cnnn1)N[C@@H]1C(=O)N2C(C(=O)O)=C(CSc3nncs3)CS[C@H]12` [Ceftezole] (20 µM) is 0.855. To `CCOc1ccc(NC(N)=O)cc1` [(4-Ethoxyphenyl)urea] (50 µM) belongs 0.949; to `NC(=O)c1ncn([C@@H]2O[C@H](CO)[C@@H](O)[C@H]2O)n1` [Ribavirin] (20 µM), 0.988. For the compound `CC1(C)S[C@@H]2[C@H](NC(=O)C(C(=O)O)c3ccccc3)C(=O)N2[C@H]1C(=O)O` (some centres undefined) [Carbenicillin disodium salt] (20 µM), the growth came out at 1.19.

Turning to `O=C(c1ccccc1)c1ccc2n1CCC2C(=O)O` (centres undefined) [Ketorolac tromethamine] (20 µM), the growth was determined as 1.04. The figure for `CN(C(=O)CN(CCO)CC(=O)N(C)C(C)(C)Cc1ccccc1)C(C)(C)Cc1ccccc1` [Oxethazaine] (20 µM) is 1.05; for `CCOC(=O)[C@H](CCc1ccccc1)N[C@@H](C)C(=O)N1Cc2ccccc2C[C@H]1C(=O)O` [Quinapril hydrochloride] (20 µM) it is 1.02.

Consider `CC[N+]1(CC)CCC(=C(c2ccccc2)c2ccccc2)C1C` (centres undefined) [Prifinium Bromide] (20 µM), for which the growth is 1.08.

Take `O=P(O)(O)C(Cl)(Cl)P(=O)(O)O` [Clodronate disodium] (20 µM): the growth amounted to 1.03. Regarding `CCOC(=O)[C@@](C)(N)Cc1ccc(O)c(O)c1` [Methyldopate hydrochloride] (20 µM), the growth came out at 1.05. The figure for `O=C(NCCO[N+](=O)[O-])c1cccnc1` [Nicorandil] (20 µM) is 0.985.

For `CN1CCN(c2c(F)cc3c(=O)c(C(=O)O)cn(CCF)c3c2F)CC1` [Fleroxacin] (20 µM), the growth was determined as 0. With `Cn1c(=O)c2c(ncn2CC(=O)O)n(C)c1=O` [Acefylline] (20 µM), the growth stood at 0.94. To `CC(=O)[C@H]1CC[C@H]2[C@@H]3C[C@H](C)C4=CC(=O)CC[C@]4(C)[C@H]3[C@@H](O)C[C@]12C` [Medrysone] (20 µM) belongs 1.03; to `C=C1c2c(Cl)ccc(O)c2C(O)=C2C(=O)[C@]3(O)C(O)=C(C(N)=O)C(=O)[C@@H](N(C)C)[C@@H]3[C@@H](O)[C@H]12.O=C(O)c1cc(S(=O)(=O)O)ccc1O` [Meclocycline sulfosalicylate] (20 µM), 0.000715. To `N[C@@H](CSCCCO)C(=O)O` [Fudosteine] (20 µM) belongs 1.05; to `CC1=C(C(=O)O)N2C(=O)[C@@H](NC(=O)[C@H](N)C3=CCC=CC3)[C@H]2SC1` [Cephradine monohydrate] (20 µM), 1.04; to `Nc1ncnc2c1ncn2[C@@H]1O[C@H](CO)[C@@H](O)[C@@H]1O` [Vidarabine] (20 µM), 1.07. The figure for `CC(C)(CO)[C@@H](O)C(=O)NCCC(=O)NCCSSCCNC(=O)CCNC(=O)[C@H](O)C(C)(C)CO` [D-Pantethine] (20 µM) is 0.976; for `CC(=O)SCC(Cc1ccccc1)C(=O)NCC(=O)OCc1ccccc1` (centres undefined) [Racecadotril] (20 µM) it is 1. As for `O=C(CCCN1CCN(c2ccccn2)CC1)c1ccc(F)cc1` [Azaperone] (20 µM), the growth was 1.24. The figure for `C[C@H](NCc1ccc(OCc2cccc(F)c2)cc1)C(N)=O` [Safinamide] (20 µM) is 0.992; for `CCCC(=O)N1CCCN(c2nc(N)c3cc(OC)c(OC)cc3n2)CC1` [Bunazosin hydrochloride] (20 µM) it is 1.05. In the case of `Cc1ccc2c(c1)c1c3n2CCNC3CCC1` (centres undefined) [Pirlindole mesylate] (20 µM), the growth stood at 1.06. As to `CC(C)(C)NC(=O)[C@@H]1CN(Cc2cccnc2)CCN1C[C@@H](O)C[C@@H](Cc1ccccc1)C(=O)N[C@H]1c2ccccc2C[C@H]1O` [Indinavir sulfate] (20 µM), the growth was 1.01. In the case of `COc1cc(Nc2c(C#N)cnc3cc(OCCCN4CCN(C)CC4)c(OC)cc23)c(Cl)cc1Cl` [Bosutinib] (20 µM), the growth came out at 0.99. The figure for `O=C1[C@H](CC[C@H](O)c2ccc(F)cc2)[C@@H](c2ccc(O)cc2)N1c1ccc(F)cc1` [Ezetimibe] (20 µM) is 1.1.
